Screening data: PubChem BioAssay, National Center for Advancing Translational Sciences (NCATS)
The list is not random: actives were taken first. Their share in the collection is about 9%.
G9a inh – blocks human histone lysine methyltransferase G9a; Q96KQ7; G9a H3K9 monomethylation, AlphaScreen, 2 h; Potency, µM (titrated, usually from 102 µM), without a hit: at the top dose activity, negative = inhibition, most hits filed as inhibitors; hit rate 8.8% among 350,000; AID 504332; also: % is scaled to controls: 0 for no effect and ±100 for the full control effect; nearly all actives have a fitted effect of over 75% in size
Target sequence (Q96KQ7 913-1193 limits assumed): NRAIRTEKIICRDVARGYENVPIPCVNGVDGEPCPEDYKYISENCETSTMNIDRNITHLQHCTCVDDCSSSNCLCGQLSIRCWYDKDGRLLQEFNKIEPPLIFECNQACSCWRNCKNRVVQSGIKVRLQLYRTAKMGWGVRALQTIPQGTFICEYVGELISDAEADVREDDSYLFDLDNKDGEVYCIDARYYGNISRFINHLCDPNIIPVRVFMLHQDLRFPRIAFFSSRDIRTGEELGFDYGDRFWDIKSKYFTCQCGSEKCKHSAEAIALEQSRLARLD
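AlphaScreen detection with an anti-monomethyl H3K9 antibody quantified product after a 2 h room-temperature reaction containing 500 nM biotinylated H3K9 peptide, 20 µM SAM and 20 nM enzyme, which had been preincubated 15 min with compound.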
ALOX12 inh – blocks human arachidonate 12S-lipoxygenase | P18054 | purified 12hLO, xylenol orange hydroperoxide absorbance | Potency, µM (titrated, usually from 108 µM), without a hit: top-dose activity change, negative = inhibition, hits mostly inhibitors | hit rate 1.1% among 580,000; also: % is scaled to controls: 0 for no effect and ±100 for the full control effect
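Purified human 12hLO (150 nM final) in 25 mM Hepes, 0.01% Triton X-100, pH 7.0 was preincubated 15 min at room temperature with compound. Then 40 uM arachidonic acid was added, 30 min. Hydroperoxide was read by Fe-XO absorbance ratio 573/405 nm.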
BAZ2B inh – inhibitors of human BAZ2B bromodomain. Q9UIF8. AlphaScreen BAZ2B-H3K14Ac peptide displacement. Potency, µM (doses to about 114 µM), without a hit: at the top dose activity change, negative = inhibition, usual class: inhibitors. hit rate 4.4% among 360,000. AID 504333; also: % is scaled to controls: 0 for no effect and ±100 for the full control effect; nearly all actives have a fitted effect of over 60% in size
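Protein-peptide AlphaScreen: BAZ2B 50 nM, b-H3K14Ac 50 nM, 1x PBS pH 7.4 + 0.01% Tween-20. Preincubation 30 min RT; cpd 30 min RT (top 110 uM); beads 20 min RT, light-protected.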
PLK1 PBD block – blocks phosphopeptide binding to human PLK1 polo-box domain | P53350 | Plk1 PBD binding of FITC phosphopeptide, fluorescence polarization | Potency, µM, inactives show max response, negative = inhibition, usual class: inhibitors | hit rate 2.8% among 360,000 | AID 720504; also: series mostly up to about 57 µM; % is scaled to controls: 0 for no effect and ±100 for the full control effect; nearly all actives have a fitted effect of over 65% in size
HP1b chromo inh – inhibitors of HP1-beta chromodomain binding to methylated histone tails; AlphaScreen HP1-beta / biotin-H3K9me3 peptide binding; Potency, µM (series often up to 114 µM), without a hit: at the top dose activity change, negative = inhibition, hits mostly inhibitors; hit rate 0.56% among 390,000; also: nearly all actives have a fitted effect of over 70% in size
Target sequence (P83916 whole entry, looked up): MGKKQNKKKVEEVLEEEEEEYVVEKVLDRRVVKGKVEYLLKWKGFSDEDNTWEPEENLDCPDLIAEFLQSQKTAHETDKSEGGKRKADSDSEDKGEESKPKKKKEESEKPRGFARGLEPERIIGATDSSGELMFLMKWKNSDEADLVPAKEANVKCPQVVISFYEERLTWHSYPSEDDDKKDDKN
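HP1-beta protein (50 nM final) preincubated 30 min at room temperature with biotinylated H3(1-18)K9me3 peptide (50 nM) in PBS pH 7.4, 0.01% Tween-20, then compound added for 30 min. AlphaScreen streptavidin donor/nickel chelate acceptor beads (10 ug/mL final), 30 min dark, luminescence read.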
JMJD2A Tudor inh – JMJD2A Tudor domain (human) inhibition; O75164; AlphaScreen JMJD2A-Tudor / H3K4me3 peptide binding; AID 504339; hit rate 4.4% among 390,000; Potency, µM (highest dose often 114 µM), without a hit: at the top dose activity change, negative = inhibition, usual class: inhibitors; also: % is scaled to controls: 0 for no effect and ±100 for the full control effect; nearly all actives have a fitted effect of over 50% in size
An asterisk follows results filed as active; ? = inconclusive; . = no result given; [ ] = dose if it differs, or a comment. Calls follow the shape of the dose curve; as a rule, active = well fitted curve in the direction sought with a large enough effect; inconclusive = small, poorly fitted or top-dose-only effect, or another doubt; inactive = no such curve, though single readings can be large; an effect the other way counts as inactive or inconclusive. Potency is read from the fitted curve at half-maximal effect.

SMILES | G9a inh | ALOX12 inh | BAZ2B inh | PLK1 PBD block | HP1b chromo inh | JMJD2A Tudor inh
Cc1ccc(-c2csc(NC(=O)Cc3ccc(F)cc3)n2)o1 | 10µM* | ? | -32.8% | 23.8µM* | ? | -32.3%
O=C(O)CN1C(=O)C2C3CC(C2C1=O)C1C(c2ccccc2)c2sc(=O)[nH]c2SC31 (stereo not given) | -18.7%[59 µM] | -19.4% | 6.5% | ? | 18.2% | -22.6%
O=C(c1ccccc1)N1CCCCC(S(=O)(=O)c2ccccc2)C1=O (stereo not given) | 35.9% | 3.5% | 5.4%[57.1 µM] | -0.9% | 35.4% | -7.1%
COc1ccc(/C=N/NS(=O)(=O)c2ccc(F)cc2)cc1COc1cc(F)ccc1[N+](=O)[O-] | 6.31µM* | -9.5% | -19.4% | -25.7% | 45.1% | -9.1%
CCN(CC)S(=O)(=O)c1ccc(N2CCCC2)c(NS(=O)(=O)c2ccc(OC)cc2)c1 | 35.5µM* | ? | -7.4% | -2.1% | 33.7% | -21.4%
COC(=O)c1cccc(CN2C(=O)SC(Nc3ccccc3)C2=O)c1 (stereo not given) | 79.4µM* | 0.0% | -8.9% | -9.0% | 34.2% | 1.4%
COc1ccc(OC)c(NC(=O)c2cc3cc4ccc(C)cc4nc3s2)c1 | -0.4%[59 µM] | -4.9% | 2.2% | . | 35.9% | -4.8%
COc1ccc(C(=O)N[C@@H]2CCC[C@@H]2C(=O)NCCc2ccccc2)cn1 | . | 19.5% | . | . | . | .
CC[C@]1(C(=O)OC)[C@H]2C(=O)N(C)C(=O)[C@H]2[C@H]2CN=C(SCc3ccc(C(=O)OC)cc3)N21 | . | ? | . | -7.5% | 73.1% | -21.7%
CN(C)c1ncc2nc(CCc3ccccc3)c(=O)n(C3CC3)c2n1 | -8.8%[0.501 µM] | ? | . | . | . | .
O=C(NCc1cccs1)c1ccc2c(c1)sc1nc(-c3ccc(F)cc3)cn12 | 10µM* | -8.3% | -16.9% | . | 42.0% | -19.1%
O=C(NCCCO)Nc1ccc2nc(-c3ccco3)c(-c3ccco3)nc2c1 | 1.78µM* | . | 3.55µM* | . | . | .
CNC(=S)N/N=C/c1ccc(-c2cccc(C(=O)O)c2)o1 | 3.1%[12.7 µM] | ? | -17.1% | -5.3% | 13.8% | -21.7%
CC(C)[C@@H](C(=O)N[C@@H](CCc1ccc(O)cc1)C(=O)O)N(C)C(=O)[C@H](CO)NC(=O)[C@@H](O)[C@H](N)CCCCCCCCl | . | -3.3% | . | . | . | .
COc1ccc(C(CC(=O)N2CCN(c3ccccc3)CC2)c2c(OC)cc(OC)c3c(-c4ccccc4)cc(=O)oc23)cc1 (stereo not given) | ? | . | 39.8µM* | . | . | .
COc1cc(NC(=O)c2cnc(N)o2)cc(C(=O)Nc2cccc(C(F)(F)F)c2)c1 | -42.3%[59 µM] | -12.7% | ? | -4.0% | 7.6% | -35.9%
COc1cc(NC(C)C(=O)N2CC(C)OC(C)C2)cc(OC)c1 (stereo not given) | ? | ? | 39.8µM* | 4.7% | 15.8µM* | 3.16µM*
CCN1CCN(c2ccc(S(=O)(=O)N3CCOCC3)cc2NC(=O)c2ccccc2OC(F)F)CC1 | ? | . | -0.2% | 2.0% | -14.6% | -22.6%
O=C(/C=C/c1ccc2ccccc2n1)c1cc(Br)ccc1O | 10µM* | ? | 56.2µM* | ? | 0.2% | ?
COc1ccc(C(=O)Oc2ccc(Br)cc2C(=S)N2CCOCC2)cc1 | 56.2µM* | -19.0% | -23.9% | -21.2% | 69.6% | -31.0%
COc1cc(CNn2c(C)n[nH]c2=S)cc(Br)c1OCc1ccc(F)cc1 | 22.4µM* | ? | ? | -9.3% | 2.7% | -31.2%
N=C(c1ccc([N+](=O)[O-])cc1)N1CCCCCC1 | -5.1% | 10.6% | -5.7% | -4.0% | 26.4% | -2.8%
O=C(NNc1ccccc1)C(=O)NNS(=O)(=O)c1ccc(CCCl)cc1 | 44.7µM* | ? | ? | -2.1% | 50.5% | -18.9%
O=C(Nc1ccc(Cl)cc1Cl)c1ccccc1-c1ccccc1 | . | -4.7% | . | . | . | .
COCCOC(=O)c1[nH]c2c(c1C)C(=O)CC(c1cc(OC)c(OC)c(OC)c1)C2 (stereo not given) | -4.4% | -15.1% | 1.8% | -8.5% | 59.6% | -12.9%
SMILES | G9a inh | ALOX12 inh | BAZ2B inh | PLK1 PBD block | HP1b chromo inh | JMJD2A Tudor inh
Cc1cc(C)nc(N/N=C/c2ccccc2Cl)n1 | 5.9%[59 µM] | 0.0% | -5.5% | 1.3% | 40.7% | -7.0%
Cc1ccc(-n2nc3cc(C)c(N)cc3n2)cc1 | 1.58µM* | 44.7µM* | ? | -15.7% | 3.1% | -19.8%
COc1cccc(CNc2nc3cc(-c4ccccc4)sc3c(=O)n2C)c1OC | . | -9.3% | . | 2.2% | . | .
COc1ccc(-c2nc(SCC(=O)NC3CCCC3)c(-c3ccc(OC)cc3)[nH]2)cc1 | 50.1µM* | -9.2% | ? | -10.4% | -15.6% | ?
O=C(Nc1cc(N2CCOCC2)ncn1)c1ccc(F)cc1 | 17.2% | -6.0% | 0.2% | -16.3% | 6.3% | 6.7%
Cc1ccc(C(=O)NCCSC2CCCC2)s1 | . | -27.3% | . | . | . | .
COC(=O)C1=C(NC(=O)C2CCCCC2)CCS1 | 1.78µM* | 18.2% | ? | -1.8% | -2.8% | ?
Cc1ccc(CN2CC[C@@H]3CN(S(C)(=O)=O)[C@@H]3C2)cc1C | . | -1.5% | . | . | . | .
O=C1OC(c2ccccc2)Cc2cc(C(=O)N3CCN(c4ccc(F)cc4)CC3)ccc21 (stereo not given) | 50.1µM* | -14.8% | -33.2% | -5.3% | -0.2% | -26.0%
CCCCN1C(=O)/C(=C/C=C2\N(C)c3ccccc3C2(C)C)SC1=S | ? | . | 8.91µM* | . | . | .
CCN1CCN(c2ccc(S(=O)(=O)N3CCCCC3)cc2NC(=O)c2cccc(F)c2)CC1 | ? | 10.3% | -32.0% | -9.0% | -12.4% | -22.3%
CCOc1cc(N2CCOCC2)c(OCC)cc1NC(=O)CN1CCc2ccccc2C1 | 15.3%[2.33 µM] | ? | 20µM* | -0.3% | ? | 1.41µM*
Cc1ccc(CN2CCN(/N=C/C=C/c3ccccc3[N+](=O)[O-])CC2)cc1 | 20µM* | ? | 20µM* | -19.6% | 17.8µM* | 14.1µM*
COc1cc(C(C[N+](=O)[O-])c2c(N)n(C)c(=O)n(C)c2=O)ccc1O (stereo not given) | 50.1µM* | -1.4% | -26.8% | -5.0% | -4.2% | -8.7%
O=C(Nc1cccc(Cl)c1)C1C2C=CC3(O2)C1C(=O)N(CCCN1CCCCC1)C3C(=O)NC1CCCCC1 (stereo not given) | ? | 4.5% | 2.4% | -5.4% | -10.1% | -11.4%
CCc1ccc(/C=N/N=C/c2ccc(CC)cc2)cc1 | . | 10.7% | . | . | . | .
Cc1ccc(-c2cc(C(=O)N3CCN(c4ccc(O)cc4)CC3)c3ccccc3n2)cc1 | . | ? | . | -1.6% | ? | 28.2µM*
COc1ccc(-c2cnc(N)n2C)cc1 | . | -14.2% | ? | -15.6% | 35.0% | ?
COC(=O)[C@]1(C)N[C@H](c2ccc(-c3ccc(Cl)c(Cl)c3)c(OC)c2)[C@@H]2C(=O)N(C)C(=O)[C@@H]21 | ? | ? | -9.7% | -22.0% | -3.8% | 89.1µM*
Oc1ccccc1-c1n[nH]c(=S)n1Cc1ccccc1 | 2.82µM* | ? | ? | -3.4% | 12.2% | 20µM*
CCCOc1ccc(CC(=O)NCc2ccco2)cc1OC | 12.0%[59 µM] | 0.0% | -5.4% | -12.1% | 21.7% | -2.0%
